Test results: PubChem BioAssay (NCATS)
Values joined by “and” are separate entries in the source; they are usually repeats but may differ in a detail not shown here. Equal entries are not always repeated. Results filed as inconclusive are left out. Entries that show only a call come without a potency. Active and inactive are the calls of the source. Calls come from the whole dose curve; as a rule, active = well fitted curve in the direction sought with a large enough effect; inconclusive = small, poorly fitted or top-dose-only effect, or another doubt; inactive = no such curve, though single readings can be large; an effect the other way counts as inactive or inconclusive.

Assays:
[1] = qHTS of pediatric cancer cell lines to identify multiple opportunities for drug repurposing: Primary screen for LAN-5 cells (AID 1347100)
Procedure, shortened: (§1)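 Viability after 48 h compound treatment at 37C, 500-1,000 cells/well, read as ATP luminescence with CellTiter-Glo. Primary screens used 11-point (MIPE, 0.78 nM-46 µM) or 8-point (NPC, 0.59 nM-46 µM) final concentrations; follow-up screens used 11-point dilutions.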

[2] = qHTS of pediatric cancer cell lines to identify multiple opportunities for drug repurposing: Primary screen for BT-12 cells (AID 1347101); note: nearly all actives have a fitted effect of over 25% in size
Procedure, shortened: (§2)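 Cells (500-1,000/well) rested 5 h, then received compounds for 48 h; metabolically active cells were measured by CellTiter-Glo luminescence. Final concentrations spanned up to 46 µM (MIPE, 11-point) or 0.59 nM-46 µM (NPC, 8-point) in primary screens, 11-point in follow-ups.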

[3] = qHTS of pediatric cancer cell lines to identify multiple opportunities for drug repurposing: Primary screen for Rh18 cells (AID 1347102); note: nearly all actives have a fitted effect of over 65% in size
Procedure, shortened: as §1

[4] = qHTS of pediatric cancer cell lines to identify multiple opportunities for drug repurposing: Primary screen for OHS-50 cells (AID 1347103); note: nearly all actives have a fitted effect of over 40% in size
Procedure, shortened: as §2

[5] = qHTS of pediatric cancer cell lines to identify multiple opportunities for drug repurposing: Primary screen for RD cells (AID 1347104); note: nearly all actives have a fitted effect of over 55% in size
Procedure, shortened: (§3)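 Cells seeded at 500-1,000 cells/well in growth media, rested 5 hours at 37 degrees C, 5% CO2, then dosed; MIPE compounds at 11-point (from 0.78 nM) and NPC at 8-point (from 0.59 nM) final concentrations. Viability by CellTiter-Glo luminescence after 48 hours.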

[6] = qHTS of pediatric cancer cell lines to identify multiple opportunities for drug repurposing: Primary screen for MG 63 (6-TG R) cells (AID 1347105); note: nearly all actives have a fitted effect of over 50% in size
Procedure, shortened: as §3

[7] = qHTS of pediatric cancer cell lines to identify multiple opportunities for drug repurposing: Primary screen for control Hh wild type fibroblast cells (AID 1347106); note: nearly all actives have a fitted effect of over 55% in size
Procedure, shortened: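 Cells (500-1,000/well) in growth media were settled 5 h at 37 degrees C, then given compounds for 48 h. Viability was read as CellTiter-Glo luminescence. Primary runs used MIPE at 11 points (0.78 nM-46 µM) and NPC at 8 points (0.59 nM-46 µM); follow-ups used 11 points.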

[8] = qHTS of pediatric cancer cell lines to identify multiple opportunities for drug repurposing: Confirmatory screen for NB1643 cells (AID 1347109); note: nearly all actives have a fitted effect of over 45% in size
Procedure, shortened: as §1

[9] = qHTS of pediatric cancer cell lines to identify multiple opportunities for drug repurposing: Confirmatory screen for A673 cells (AID 1347110);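 note: cells exposed to compound for 48 h before the viability read; nearly all actives have a fitted effect of over 65% in size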
Procedure, shortened: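 A673 cells seeded at 500-1,000 cells/well, rested 5 h, then dosed; primary MIPE 11-point (0.78 nM to 46 µM), NPC (0.59 nM to 46 µM); confirmatory 11-point. CellTiter-Glo luminescence after 48 h.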

[10] = qHTS of pediatric cancer cell lines to identify multiple opportunities for drug repurposing: Confirmatory screen for DAOY cells (AID 1347114); note: nearly all actives have a fitted effect of over 65% in size
Procedure, shortened: (§4)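 Viability measured as metabolically active cells via CellTiter-Glo luminescence following 48 hours of compound exposure, 11-point dilutions in confirmatory testing. 500-1,000 cells/well plated 5 hours before dosing; controls were DMSO and 2.3 µM bortezomib.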

[11] = qHTS of pediatric cancer cell lines to identify multiple opportunities for drug repurposing: Confirmatory screen for NB-EBc1 cells (AID 1347115);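 note: cells exposed to compound for 48 h before the viability read; nearly all actives have a fitted effect of over 45% in size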
Procedure, shortened: as §1

[12] = qHTS of pediatric cancer cell lines to identify multiple opportunities for drug repurposing: Confirmatory screen for SJ-GBM2 cells (AID 1347116); note: nearly all actives have a fitted effect of over 60% in size
Procedure, shortened: as §4

[13] = qHTS of pediatric cancer cell lines to identify multiple opportunities for drug repurposing: Confirmatory screen for BT-37 cells (AID 1347117); note: nearly all actives have a fitted effect of over 55% in size
Procedure, shortened: as §1

[14] = qHTS of pediatric cancer cell lines to identify multiple opportunities for drug repurposing: Confirmatory screen for TC32 cells (AID 1347118);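 note: cells exposed to compound for 48 h before the read; nearly all actives have a fitted effect of over 65% in size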
Procedure, shortened: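 qHTS, TC32, 48 h drug treatment, CellTiter-Glo luminescence as a proxy for metabolically active cells; primary top concentration 46 µM (MIPE 11-pt, NPC 8-pt); confirmatory 11-pt.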

[15] = qHTS of pediatric cancer cell lines to identify multiple opportunities for drug repurposing: Confirmatory screen for MG 63 (6-TG R) cells (AID 1347119); note: nearly all actives have a fitted effect of over 55% in size
Procedure, shortened: as §1

[16] = qHTS of pediatric cancer cell lines to identify multiple opportunities for drug repurposing: Confirmatory screen for control Hh wild type fibroblast cells (AID 1347121); note: nearly all actives have a fitted effect of over 70% in size
Procedure, shortened: as §1

[17] = qHTS of pediatric cancer cell lines to identify multiple opportunities for drug repurposing: Primary screen for Rh30 cells (AID 1347107); note: nearly all actives have a fitted effect of over 75% in size
Procedure, shortened: as §1

[18] = qHTS of pediatric cancer cell lines to identify multiple opportunities for drug repurposing: Primary screen for Rh41 cells (AID 1347108); note: nearly all actives have a fitted effect of over 70% in size
Procedure, shortened: as §3

[19] = qHTS of pediatric cancer cell lines to identify multiple opportunities for drug repurposing: Confirmatory screen for BT-12 cells (AID 1347112); note: nearly all actives have a fitted effect of over 55% in size
Procedure, shortened: as §1

[20] = qHTS of pediatric cancer cell lines to identify multiple opportunities for drug repurposing: Confirmatory screen for LAN-5 cells (AID 1347113); note: nearly all actives have a fitted effect of over 65% in size
Procedure, shortened: as §1
Potency is the fitted concentration of half-maximal effect.

Row | SMILES | Potency [1] | Potency [2] | Potency [3] | Potency [4] | Potency [5] | Potency [6] | Potency [7] | Potency [8] | Potency [9] | Potency [10] | Potency [11] | Potency [12] | Potency [13] | Potency [14] | Potency [15] | Potency [16] | Potency [17] | Potency [18] | Potency [19] | Potency [20]
1 | COc1cc2nc(N3CCCN(C)CC3)nc(NC3CCN(Cc4ccccc4)CC3)c2cc1OC | 8.33 µM (active) | 10.9 µM (active) | 9.35 µM (active) | 8.63 µM (active) | 8.33 µM (active) | 9.35 µM (active) | 16.6 µM (active) | 20.8 µM (active) | 7.37 µM (active) | inactive | inactive | 0.928 µM (active) | 20.8 µM (active) | 11.7 µM (active) | inactive | inactive | – | – | – | –
2 | O=C(O)CSCC(=O)NC1CCSC1=O (stereo unspecified) | inactive | inactive | inactive | inactive | inactive | inactive | inactive | – | – | – | – | – | – | – | – | – | inactive | inactive | – | –
3 | NC(=O)N1c2ccccc2CC(=O)c2ccccc21 | inactive | inactive | inactive | inactive | inactive | inactive | inactive | – | – | – | – | – | – | – | – | – | inactive | inactive | – | –
4 | CC(C)(C#N)c1cc(Cn2cncn2)cc(C(C)(C)C#N)c1 | inactive | inactive | inactive | inactive | – | inactive | inactive | inactive | inactive | inactive | inactive | – | inactive | inactive | inactive | inactive | inactive | inactive | inactive | inactive
5 | S=P(N1CC1)(N1CC1)N1CC1 | 18.7 µM (active) | inactive | inactive | 24.3 µM (active) | inactive | inactive | inactive | – | 0.928 µM (active) | inactive | – | inactive | – | 4.14 µM (active) | inactive | inactive | inactive | – | inactive | –
6 | CCn1cc(C(=O)O)c(=O)c2cc(F)c(N3CCNCC3)cc21 | inactive | inactive | inactive | inactive | inactive | inactive | inactive | – | – | – | – | – | – | – | – | – | inactive | inactive | – | –
7 | O=c1cc(O)c(Cl)c[nH]1 | inactive | inactive | inactive | inactive | – | inactive | inactive | – | – | – | – | – | – | – | – | – | inactive | – | – | –
8 | CN(C)c1ccc(C(=C2C=CC(=[N+](C)C)C=C2)c2ccc(N(C)C)cc2)cc1 | 1.68 µM (active) and 526 nM (active) | 1.38 µM (active) and 611 nM (active) | 750 nM (active) and 332 nM (active) | 978 nM (active) and 217 nM (active) | 1.88 µM (active) and 662 nM (active) | 2.66 µM (active) and 1.48 µM (active) | 8.41 µM (active) and 2.64 µM (active) | 1.17 µM (active) | 1.47 µM (active) | 0.737 µM (active) | 1.85 µM (active) | 1.17 µM (active) | 1.17 µM (active) | 0.928 µM (active) | 0.827 µM (active) | 1.04 µM (active) | 11.9 µM (active) and 5.9 µM (active) | 6.68 µM (active) and 1.66 µM (active) | 2.33 µM (active) | 1.17 µM (active)
9 | Cc1ncc([N+](=O)[O-])n1CCO | inactive | inactive | inactive | inactive | inactive | inactive | inactive | – | – | – | – | – | – | – | – | – | inactive | inactive | – | –
10 | COc1nc(N)nc2c1ncn2[C@@H]1O[C@H](CO)[C@@H](O)[C@@H]1O | inactive | inactive | inactive | inactive | inactive | inactive | inactive | inactive | 1.85 µM (active) | inactive | inactive | inactive | 18.5 µM (active) | 3.69 µM (active) | – | inactive | inactive | – | – | inactive
11 | CN(C)CCc1c[nH]c2ccc(C[C@H]3COC(=O)N3)cc12 | inactive | inactive | inactive | inactive | inactive | inactive | inactive | – | – | – | – | – | – | – | – | – | inactive | inactive | – | –
12 | Cc1ccnc2c1NC(=O)c1cccnc1N2C1CC1 | inactive | inactive | inactive | inactive | inactive | inactive | inactive | – | – | – | – | – | – | – | – | – | inactive | inactive | – | –
13 | CNC(=O)c1cc(Oc2ccc(NC(=O)Nc3ccc(Cl)c(C(F)(F)F)c3)cc2)ccn1 | 20.9 µM (active) | 17.2 µM (active) | 18.7 µM (active) | 15.3 µM (active) and 15.5 µM (active) | 18.7 µM (active) and 23.7 µM (active) | – | inactive | 20.8 µM (active) | 23.3 µM (active) | – | 18.5 µM (active) | – | 23.3 µM (active) | 18.5 µM (active) | – | – | – | 18.7 µM (active) | – | 23.3 µM (active)
14 | CN(Cc1cc(Br)cc(Br)c1N)C1CCCCC1 | inactive | inactive | inactive | – | inactive | inactive | inactive | – | – | – | – | – | – | – | – | – | inactive | inactive | – | –
15 | CC[C@H](C)C(=O)O[C@H]1C[C@@H](C)C=C2C=C[C@H](C)[C@H](CC[C@@H]3C[C@@H](O)CC(=O)O3)[C@H]21 | inactive | 1.23 µM (active) and 3.43 µM (active) | – | 6.92 µM (active) and 9.68 µM (active) | inactive | 4.22 µM (active) and 4.69 µM (active) | inactive | – | – | – | – | – | – | – | – | – | – | – | – | –
16 | CCC(C)(C)c1ccc(CC(C)CN2C[C@@H](C)O[C@@H](C)C2)cc1 (stereo partly specified) | inactive | inactive | inactive | – | inactive | inactive | inactive | – | – | – | – | – | – | – | – | – | inactive | inactive | – | –
17 | CC(C)NCC(O)c1ccc(NS(C)(=O)=O)cc1 (stereo unspecified) | inactive | inactive | inactive | inactive | inactive | inactive | inactive | inactive | inactive | inactive | inactive | inactive | inactive | inactive | inactive | inactive | inactive | – | inactive | inactive
